SMILES strings stand for the structures. Values joined by “and” are separate entries in the source; they are usually repeats but may differ in a detail not shown here. Identical values can stand only once. About 83,000 compounds went through this panel and 20% of them were active in at least one assay; those are over-represented in the sample as a whole.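 Each cell line was grown in a 96-well plate and treated with one concentration of compound for 48 hours. Values below 10 were considered active.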 Active and inactive are the calls of the source.

The assay concerns HL-60(TB) leukemia. The assay can be described thus: NCI-60 one-dose screen, 48 h (100 = growth as untreated, 0 = no growth, -100 = all killed). To be noted: 10 µM unless noted.
Consider `Cc1c(O)c(N=Nc2ccc(C(=O)O)c(O)c2)c2ccccc2c1O`, for which the growth is 77.4% (inactive).
For `COc1c(NC=O)c2c(c([N+](=O)[O-])c1OC)C(=O)OC2` the value was 98% (inactive) and 90.7% (inactive); for `CN(CC(=O)Nc1nc2ccccc2[nH]1)S(=O)(=O)c1ccc(Cl)cc1`, 90% (inactive).
As for `CCOC(=O)Cn1c(O)c(N=Nc2ccc(S(N)(=O)=O)cc2)c2cc(Br)ccc21`, the figure is 96.2% (inactive); as for `COc1cccc2c(=O)c3c(sc12)c(N1CCNCC1)nc1ccccc13`, -52.2% (active).
As for `C=C1C(=O)O[C@H]2[C@H]1CC/C(COC(=O)CSCCSCC(=O)OC/C1=C/CC[C@@]3(C)O[C@H]3[C@H]3OC(=O)C(=C)[C@@H]3CC1)=C\CC[C@@]1(C)O[C@@H]21`, the figure is -58.8% (active).
Take `COc1ccc(C(O)c2cc3c(N)c(C(=O)Nc4ccc(Cl)cc4)sc3nc2C)cc1` (centres undefined): the growth was -50.1% (active).
In the case of `NNC(=O)c1ccc(C(=O)NN)cc1`, the growth is 124% (inactive).
`NC1=NCc2nc3ccccc3c(=O)n2C1`: the growth was 90.9% (inactive).
For `CN1C(=O)/C(=C/c2cn(-c3ccccc3)nc2-c2ccccc2)SC1=S`, the growth is 109% (inactive).
As for `COc1ccc(Nc2cc(C)nc(NCc3ccccc3)n2)cc1`, the figure is 11.3% (inactive); as for `CCOC(=O)/C=C/c1ccc(C(=O)OCC)[nH]1`, 51.2% (inactive); as for `CCN1CCC2(CC1)OC(c1ccccc1)C(c1ccccc1)O2` (centres undefined), 103% (inactive).
For `C=C(C)[C@@H]1CC[C@]2(C(=O)NCCNCCNC(=O)OC(C)(C)C)CC[C@]3(C)[C@H](CC[C@@H]4[C@@]5(C)CCC(=O)C(C)(C)[C@@H]5CC[C@]43C)[C@@H]12` the value was -14.3% [100 µM] (active); for `CCOc1ccc2sc(NS(=O)(=O)c3ccc(N)cc3)nc2c1`, 94.7% (inactive).
For `N#C/C(=C\c1ccc[nH]1)c1cc2ccccc2[nH]1` the value was 64.8% (inactive).
Take `O=Nc1c(O)ccc2ccccc12`: the growth is -26.3% (active) and 74% (inactive).
For `O=S(=O)(NCCCNc1nccc(-c2c(-c3ccc(F)c(O)c3)nc3occn23)n1)c1ccc(Cl)cc1` the value was 94.2% (inactive); for `O=C(CSc1nnc2n1S(=O)(=O)c1ccccc1N2c1ccccc1)Nc1nc2ccc(F)cc2s1`, 106% (inactive).
As for `COC(=O)[C@H]1[C@H]2C[C@@H]3c4[nH]c5cc(OC)ccc5c4CCN3C[C@H]2C[C@@H](OC(=O)/C=C/c2cc(OC)c(OC)c(OC)c2)[C@@H]1OC`, the figure is -40.1% (active); as for `CS(=O)(=O)Nc1cccc(C(=O)NCc2ccc(N3CCOCC3)cc2)c1`, 91.9% (inactive); as for `Cc1ccc(Nc2cc(N)nc(N)n2)cc1Cl`, 98.7% (inactive).
For `O=C(NO)c1ccc(Cn2c(=O)n(-c3ccccc3)c(=O)c3ccccc32)cc1` the value was 1.26% (active); for `NC(=O)C1CC2C=CC1C2` (centres undefined), 108% (inactive) and 106% (inactive).
For `C=C(C)[C@@H]1CC[C@]2(C(=O)O)CC[C@]3(C)[C@H](CC[C@@H]4[C@@]5(C)C[C@@H](Cc6cn(CCO[C@@H]7O[C@H](COC(C)=O)[C@H](OC(C)=O)[C@H](OC(C)=O)[C@H]7OC(C)=O)nn6)[C@H](O)C(C)(C)[C@@H]5CC[C@]43C)[C@@H]12`, the growth is 37.9% (inactive).
For `CC(C)=C1C=C2CC[C@@H]3[C@](C)(CCC[C@@]3(C)C(=O)O)[C@H]2CC1` the value was 105% (inactive); for `CCCCCCCCCCCCCCCCNC(=O)Nc1ccc(C)c(NC(=O)NCCCCCCCCCCCCCCCC)c1`, 98.8% (inactive).
For `CC(=O)Oc1c(Cl)c(Cl)c(Cl)c(Cl)c1Cl` the value was 82.2% (inactive); for `N#C/C(=C\c1ccc(Br)cc1)n1nnc2ccc(F)cc21`, -23.2% (active); for `CC1(C)Cc2c(cn(Cc3ccccc3)c2-c2ccccc2)-c2oncc21`, 85.7% (inactive).
For `COc1ccc(-c2c3c(N)c4c(nc3nc3c2c(C)nn3-c2ccccc2)CCCCC4)cc1` the value was 49.3% (inactive); for `COc1cc(-c2csc(NC(=O)Nc3ccc(Cl)cc3)n2)cc(OC)c1OC`, 2.62% (active); for `C=CCOc1ccc2c(c1)CC=C1[C@@H]2CC[C@]2(C)C(=O)/C(=N/O)C[C@@H]12`, 22.7% (inactive).
For the compound `COc1cc2cc(Oc3ccc(NC(=O)Nc4ccc(Cl)c(Cl)c4)cc3)c(C)nc2cc1OCCN1CCOCC1`, the growth is 97.9% (inactive).
As for `CCOc1ccccc1/C=N\N=C\c1ccccc1O`, the figure is 30.6% (inactive); as for `CCOC(=O)c1c(/C=C/C(=O)O)nc2ccccc2c1/C=C/c1ccccc1`, 8.28% (active); as for `C/C(=N\NC(=O)c1ccccc1O)c1cccc(/C(C)=N/NC(=O)c2ccccc2O)n1`, 6.42% (active).
As for `CCCCOc1nc2ccccc2cc1/C=C/c1cc(/C=C/c2cc3ccccc3nc2OCCCC)n(-c2ccccc2)n1`, the figure is 97.5% (inactive); as for `O=c1c2cccc3c(Nc4ccc(F)cc4)ccc(c32)c2nc3ccccc3n12`, 124% (inactive).

Source of the values: PubChem BioAssay (NCI).
